# Screening data (PubChem)
# A selection: hits, their analogues and other compounds. The true share with any hit is near 1.4%.
# NFkB transloc pot: enhances IL-1B driven NFkB nuclear translocation; HUVEC IL-1B NFkB p65 nuclear translocation imaging; activation, % at 2 µM; hit rate 0.3% among 94,000;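 active means activation above 40%, about the mean plus 3 SD, also judged a hit on visual image review; inconclusive means activation above 40% but not a hit on visual review; inactive means activation not above 40% and no visual hit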;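 further: percent activation is computed from the nuclear over cytoplasmic p65 intensity ratio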
# NFkB transloc inh: blocks IL-1B driven NFkB nuclear translocation in HUVEC cells; inhibition, % at 2 µM; HUVEC IL-1B NFkB p65 nuclear translocation imaging; hit rate 0.43% among 94,000;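 active means inhibition above about 30% together with a positive call from visual inspection of the well image, limit read from the data; inconclusive means inhibition above a set limit but visual check negative; inactive means inhibition not above a set limit, visual check negative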;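 further: nuclear over cytoplasmic p65 intensity ratio measured by imaging; 0% = IL-1B stimulated DMSO wells and 100% = unstimulated DMSO wells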
# IL1B cytotox: toxic to HUVEC cells under IL-1B stimulation | HUVEC cell count loss, Hoechst imaging, IL-1B stimulated | cell count reduction, % at 2 µM | hit rate 0.41% among 94,000 | AID 845;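 active means cell count reduction more than 3 SD above the screen-wide mean, cut at about 70% in these data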;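 further: normalized per plate to untreated control cells as the no-loss baseline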
# Insulin prom inh: TRM-6 insulin promoter activity inhibition; TRM-6 cells (human fetal islet line), insulin promoter-eGFP reporter, imaging; reporter expression induced with tamoxifen; inhibition, % at 2 µM; hit rate 0.9% among 130,000; AID 1273;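 active means inhibition above the mean plus 3 SD, with well images judged a real hit on visual review, cut at about 60% in these data, passing the limit was not always enough; inconclusive means inhibition over the cutoff but images rejected on review; inactive means inhibition not above the cutoff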
# * hit, by the source's call; ? = inconclusive; / = no result shown.
SMILES,NFkB transloc pot,NFkB transloc inh,IL1B cytotox,Insulin prom inh
COC(=O)C1=C(CSc2nc3ccccc3s2)NC(=O)NC1c1ccc(F)cc1 (stereo not given),/,/,/,0
COc1ccc(/C(N)=N/O)cc1O,/,/,/,11
O=C(CSCc1ccc(Br)cc1)N1CCOCC1,42*,-42,-16,-13
Cc1ccc(C(=O)CSc2nnc(N)s2)c(C)c1,/,/,/,-63
Clc1ccc2c(NCc3ccccn3)ncnc2c1,-7,7,0,71
COc1ccc(Cl)cc1NC(=O)c1c(-c2ccccc2)noc1C,-13,13,-27,-473
CC(=O)NC(=S)Nc1ccc(NC(=O)COc2ccc(C(C)C)cc2)cc1,/,/,/,75*
O=C(NC1CCCc2ccccc21)c1ccccc1 (stereo not given),/,/,/,23
CC(C)(CCl)C(=O)Nc1ccc(C(F)(F)F)cc1,/,/,/,85*
COc1ccc(NC(=O)C2CCN(S(=O)(=O)c3c(C)noc3C)CC2)cc1Cl,3,-3,0,12
O=C(Nc1ccc(F)cc1)C(Sc1nc2ccccc2[nH]1)c1ccccc1 (stereo not given),/,/,/,-88
O=C1c2ccccc2C(O)(Cc2ccccc2)N1C1CCCCC1 (stereo not given),-37,37*,92*,32
Clc1ccccc1OCc1nc(-c2ccccn2)no1,-1,1,10,-64
COc1ccc(-c2[nH]c(-c3ccc(C(=O)O)cc3)nc2-c2ccccc2)cc1,-64,64*,11,7
Nc1c(-c2cccc([N+](=O)[O-])c2)nc2ccccn12,/,/,/,69*
CCSc1nc2ccccc2n1C(=O)/C=C\c1ccc(OC)c(OC)c1,-90,90*,-10,/
COc1ccccc1-c1nc(C#N)c(N2CCN(C(c3ccccc3)c3ccccc3)CC2)o1,-2,2,-3,73*
COc1ccc(N2CCN(C(CNC(=O)c3ccco3)c3cccnc3)CC2)cc1 (stereo not given),40*,-40,-12,0
O=C(NCc1ccco1)c1cc2ccccc2c(=O)o1,16,-16,15,79*
Cc1ccc(OCCCCn2ccnc2)c(Cl)c1,6,-6,-12,73*
Cc1nn(Cc2ccccc2)c(C)c1NC(=O)CSc1nc(C2CC2)nc2c1cnn2-c1ccccc1,-47,46*,-10,/
COc1ccc(Cl)cc1NC(=O)COC(=O)/C=C/c1c(C)nn(C2CCS(=O)(=O)C2)c1Cl (stereo not given),11,-11,-5,0
COc1cc2c(cc1OC)C(c1cc3cc(OC)c(OC)cc3[nH]c1=O)N(C(=O)C1CC1)CC2 (stereo not given),45*,-45,-8,39
O=S(=O)(NC1c2cccc3cccc(c23)C1N1CCNCC1)c1ccc(Cl)cc1 (stereo not given),/,/,/,13
Cc1cc(C(=O)Nc2c(F)c(F)c(F)c(F)c2F)n(-c2ccccc2)n1,/,/,/,-35
SMILES,NFkB transloc pot,NFkB transloc inh,IL1B cytotox,Insulin prom inh
COCC(C)n1c(C)cc(C(=O)Cn2c(=O)oc3ccccc32)c1C (stereo not given),-2,2,-1,79*
Cc1cccc(N2CCN(C(=O)c3ccc(CNc4c(N5CCC(C)CC5)c(=O)c4=O)cc3)CC2C)c1 (stereo not given),/,/,/,-14
CCOc1ccccc1N1CCN(C(=O)c2ccc3[nH]c4c(c3c2)CCCC4)CC1,/,/,/,29
COc1cc(OC)cc(-c2cc3nc(C)cc(N4CCN(C(=O)c5ccco5)CC4)n3n2)c1,43*,-42,2,10
Cn1cc([N+](=O)[O-])c(C(=O)N/N=C/c2ccc3c(c2)OCO3)n1,/,/,/,78*
Cc1nc2sccc2c(=O)n1N,/,/,/,-17
CC(NC(=O)OC(C)(C)C)C(=O)N1CCCC1C(=O)NC(Cc1ccccc1)C(N)=O (stereo not given),-2,2,10,6
CC1CCN(C(=O)COc2cccc3c2CCN(Cc2ccccc2)C3=O)CC1,/,/,/,-8
Cc1ccc(-n2c(=O)[nH]c3c(C(N)=O)nc(CC(C)C)nc32)cc1,20,-20,-4,93*
CC(C)Cc1cc(C(=O)NCc2cccnc2)no1,33,-32,-17,/
CC(C)(C)c1ccc(C(=O)Nc2cccc([N+](=O)[O-])c2)cc1,/,/,/,72*
CCN(c1ccccc1)S(=O)(=O)c1ccc(OCC(=O)Nc2cc(C)on2)cc1,-14,14,3,-28
Cc1ccc(SCC(=O)NC(C)(C)C)cc1,11,-11,-88,-34
CN1CCN(NC(=O)c2cc(Br)ccc2Cl)CC1,/,/,/,53
CCC1CCCCN1C(=O)CSc1nc(N)c(NC(=O)c2ccc(OC)c(OC)c2)c(=O)[nH]1 (stereo not given),-25,25,4,/
CSc1ccccc1C(=O)NCC(c1ccco1)N1CCCCC1 (stereo not given),/,/,/,-38
CCOC(=O)COc1c(/C=N\O)cc(Cl)cc1OC,/,/,/,-73
CCOC(=O)c1cc2c(=O)n3ccccc3nc2n(CCOC)c1=NC(=O)c1ccncc1,6,-6,10,32
COc1ccc2[nH]c3c(NCCC4=CCCCC4)ncnc3c2c1,/,/,/,65*
CCOc1ccc(C2NC(=O)C(C#N)=C(S)N2c2ccc(OC)cc2)cc1OC (stereo not given),-9,9,5,80*
Cc1nc2ccccc2c(C)c1C(=O)c1ccccc1,/,/,/,24
CCN(CC)S(=O)(=O)c1ccc2nc(SC)sc2c1,20,-20,-7,79*
CSCCC(NS(=O)(=O)c1ccc(Br)cc1)C(=O)OCC(=O)NC1CC1 (stereo not given),/,/,/,83*
COC(=O)c1[nH]c2ccccc2c1NC(=O)CN1CCN(C(=O)c2ccco2)CC1,-5,5,-16,91*
Cn1c2ccc(F)cc2c2ncn(Cc3ccco3)c(=O)c21,-32,32*,-4,40
SMILES,NFkB transloc pot,NFkB transloc inh,IL1B cytotox,Insulin prom inh
O=C(Cc1cccs1)N1CCN(c2ccc([N+](=O)[O-])cc2)CC1,/,/,/,57
O=S(=O)(c1ccc(Oc2ccc(Br)cc2F)nc1)N1CCCCC1,-40,40*,-44,/
COc1cccc(CNCCNC(=O)c2ccco2)c1OC,42*,-42,-26,-28
Cc1ccc(OCC(=O)N2CCCCCC2)c(C)c1,21,-21,86*,-44
Cc1cccc(N(C(=O)c2sc(C)nc2C)C(C(=O)NCc2ccco2)c2ccccc2)c1 (stereo not given),47*,-47,2,11
Cc1ccccc1-c1noc(CCC(=O)NCC2CCCO2)n1 (stereo not given),4,-4,84*,-93
CC(=O)Nc1nnc(SCC(=O)c2ccc(F)cc2)s1,/,/,/,-10
CCCn1c(NCc2ccccn2)nc2ccccc21,-96,96*,92*,37
COc1ccc(C2/C(=C(\O)c3cc(C)ccc3C)C(=O)C(=O)N2CCN(C)C)cc1OC (stereo not given),4,-4,-187,-408
Cc1cc(C(=O)NCC2COc3ccccc3O2)c2ccccc2n1 (stereo not given),/,/,/,83*
COc1ccc(CN(C2CCCC2)S(=O)(=O)c2ccc(-n3cnnn3)cc2)cc1OC,-4,4,-26,53
CCOC(=O)CN1C(=O)N[C@@H](c2ccccc2)C(C(C)=O)=C1C,/,/,/,60*
NNC(=O)CCc1ccc(S(=O)(=O)N2CCOCC2)cc1,/,/,/,81*
